Measured values reported in the supplement of paper PMC11417369.
± gives the standard deviation of the averaged measurements. Over roughly 25,000 sequences, “ln(normalized median fluorescence intensity)” has its median near 10; the highest 2% begin near 12. Only a selection was taken, and the highest values are over-represented in it overall.

Each sequence was assayed on PfAP2-G AP2 domain (GST-tagged) (assay: gcPBM binding intensity (ln(normalized median fluorescence intensity)); higher = stronger DNA binding).
In short: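 Binding of GST-tagged P. falciparum DNA-binding domains, expressed in E. coli and used at about 25 μg on average, was carried out for 1 h in 1× PBS containing 1% milk, 0.2 mg/ml BSA, 0.5% salmon testes DNA and 0.03% Triton X-100. The target was an Agilent 4 × 180k array of primer-extended double-stranded 36-bp intergenic genomic probes plus negative controls, read with Alexa488 anti-GST antibody at 488 nm. Binding intensity is the highest Masliner-normalised natural-log median intensity across replicate spots of either probe orientation.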

Row | Sequence | gcPBM binding intensity (ln)
1 | TTTTATTTTTTAGTAGTACACACTTTTTGTACCTTT [CACACA_site599] | 11.8 ± 1
2 | TTTTTTTTTTTATGTGCACACAAAAGATGCTTATAT [CACACA_site2347] | 10.6 ± 0.53
3 | ATATGTATGAAGTGTACACATATATTGTATTTTCTT [CACACA_site5503] | 11.7 ± 0.91
4 | TAAGTTATATGTACTACACACGTACACAAAATAAGA [CACACA_site9237] | 11.8 ± 1
5 | ATATATATATACATACGTACACACAAATATTAAAAT [XGTACX_site4007] | 11.6 ± 1.2
6 | AAATATATATTCAAAAGTACACAATTTGTTAATAAT [XGTACX_site8917] | 11.4 ± 0.82
7 | AAATTTTAATTAGACTGTACACATTTTAGAATAATT [XGTACX_site4819] | 11.6 ± 0.92
8 | TATATCTGTAAATGCACACATATGTGGATATACTTA [CACACA_site5013] | 10.1
9 | AATTTGTTATGTATATGTACATAAATAGATATATGA [XGTACX_site3930] | 11.2 ± 0.7
10 | TATATTAATAATAAGTGTACATATATATATATTTTT [XGTACX_site288] | 11.3 ± 0.81
11 | ATTTATGAAAAGTAAAGTACACACAGGAAAAAAAAA [XGTACX_site3564] | 11.4 ± 0.72
12 | AACAATGTTGTACATACACACACACTAATAAAAAAT [CACACA_site8758] | 11.4 ± 0.95
13 | AAAAAAAAAAAATGTGCACACGCGTACACCCAAAAA [CACACA_site8614] | 11.7 ± 0.77
14 | CCGTATTCAAAAAGGAGTACACAATTATATGTTATA [XGTACX_site641] | 11.7 ± 1
15 | TTCAGTGTATACATATGTACATATATATATATATAT [XGTACX_site1621] | 11.3 ± 0.56
16 | TTCATTCAAATCCAAGCATGCTTTATTAAAAAATTA [TGCATGCA_site567] | 9.84 ± 0.26
17 | AAAAACGAAAAAAATACACACCTGAAAAGATATGTA [CACACA_site4644] | 9.72 ± 0.16
18 | TTTTTTTTGCGTACAGTGCAAATTTATTTACTATTC | 11.7 ± 1.1
19 | AGTTATTTTAAATGTAGTACACAAAAGAAATATTAA [XGTACX_site4092] | 11.6 ± 0.94
20 | AAAGATAAAATATATACACACACATAAATACGTACA [CACACA_site8275] | 11.3 ± 0.88
21 | GGATGATTAAGGGGGACACACGTTTATATATTTATA [CACACA_site4342] | 11.7 ± 0.9
22 | GCTATTTATTTATATTGTACTTTTTTTTTTTTTTTT [XGTACX_site3624] | 11.7 ± 1.1
23 | AATAGTAAAAGATATACACACACCAAAAAATATAAT [CACACA_site5293] | 10.2 ± 0.12
24 | AATAAATATAAAAATGCACACACACTAATAAAAAAA [CACACA_site8201] | 10.2 ± 0.13

Row | Sequence | gcPBM binding intensity (ln)
25 | TTAAAATTAAAAATGCGTACACATATACATAAAAAA [XGTACX_site1915] | 11.7 ± 1
26 | TTTATGTAATATACATGTACAGAATATAAAATATAT [XGTACX_site6906] | 11 ± 0.54
27 | ATCTTAGTTGAAATATAGAATTTATAATAAAAGTTA [GTGCAC_negctrl_site122] | 9.595 ± 0.064
28 | ATAATTAACAAATACACACACACACGCCCACAAAAA [CACACA_site6389] | 10.9 ± 0.54
29 | ATATATATATATAAATGTACATTGTGTGTTGTAAGA [XGTACX_site2434] | 10.8 ± 0.38
30 | AAAAAAAAAAAATGAGCACACATAAATAAAAACAAA [CACACA_site8447] | 10.2 ± 0.12
31 | TATATATAAGCGTGTACACATTCTGAGTGTTGTATA [CACACA_site4502] | 11.7 ± 1.1
32 | TTTTTCTTACATGAGTGTACACACTTTTTTTCAGAA [XGTACX_site138] | 11.7 ± 0.83
33 | AAAAATATAATATAATGTACACAAAAAAAAAAAAAT [XGTACX_site4914] | 11.6 ± 0.91
34 | TCTTAAAATCGGAAATGAAATAAAGTTTACAATATG [TGCATGCA_negctrl_site553] | 9.87 ± 0.071
35 | TGTATAAATAAATGCGTACACACTAATAAAAAAAAA [CACACA_site858] | 11.6 ± 0.8
36 | TAAATATAAGTGTACATACACACTTTACAATCTCAT [CACACA_site3006] | 11.3 ± 0.72
37 | ATCTAATAAAAATACACACACATATGATTTGTGAAT [CACACA_site1867] | 10.1 ± 0.28
38 | TATATTTATTTATTCTGTACTGAAGACAGTTATGTA [XGTACX_site8857] | 10.8 ± 0.58
39 | TATAATTTATAAGTAGTGCATTTCTTTTCATTTTTA | 10.03 ± 0.057
40 | AAAAAAATAATAAAATGTACAAATAAACACATAAAG [XGTACX_site5102] | 10.8 ± 0.39
41 | TGTACGAGTCGTAGAGTGCAGTCTGGAGAAACGTAC [GTGCAC_site9682] | 11 ± 0.47
42 | ATTTTAGAATTTAATACACACAAAAAAAAAAAATTA [CACACA_site3704] | 10 ± 0.33
43 | AAAGATATTTTTATCTCACACATATAATATATATAT [CACACA_site5478] | 9.84 ± 0.16
44 | TAAGAAATAAATAGTACACACATAGACACCCACCCA [CACACA_site8429] | 11.7 ± 0.8
45 | GAATAAATAAGATACGTACACACATATACAAAATAT [CACACA_site3660] | 11.7 ± 1.1
46 | TTTTCTTACATGAGTGTACACACTTTTTTTCAGAAA [CACACA_site70] | 11.6 ± 0.91
47 | ATATTATCACAAGGTGGTACACAAAAAAAAAAAAAA [XGTACX_site8224] | 11.4 ± 0.95
